In the library only some 2.3% were active in any assay of this set; here they are far more common.
Nrf2 block: inhibitors of Nrf2 signaling | A549 ARE-Fluc reporter, luciferase luminescence, 18-24 h | Potency, µM (series often up to 46 µM), for inactives: top-dose activity change, negative = inhibition, actives largely listed as inhibitors | 360,000 compounds, 2.1% hits; also: potency is read from the fitted curve at half-maximal effect; % is scaled to controls: 0 for no effect and ±100 for the full control effect; nearly all actives have a fitted effect of over 60% in size
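A549 ARE_Fluc cells, 5000/well, 5% FBS OPTI-MEM; compounds in dose-response, 18-24 h at 37 °C/5% CO2; CellTiter-Fluor viability read (Ex 405/Em 525), then BugLite luciferase luminescence = Nrf2 activity.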
A549 viability: counter-screen for Nrf2 inhibitors: cytotoxicity in A549 cells; 390,000 compounds, 0.16% hits; Potency, µM (titrated, usually from 46 µM), for the others: top-dose activity change, negative = cytotoxicity, usual class: inhibitors; AID 504648; A549 ARE-Fluc cells, CellTiter-Fluor viability, 18-24 h; also: potency is read from the fitted curve at half-maximal effect; % is scaled to controls: 0 for no effect and ±100 for the full control effect
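A549 ARE-Fluc cells in 5% FBS OPTI-MEM, 5000 cells/well, rested 2 h then exposed to compounds in concentration-response for 18-24 h at 37 °C. Viability by CellTiter-Fluor fluorescence (Ex 405/Em 525) after 30 min; luciferase luminescence (BugLite, 15 min, RT) read afterwards.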
IL2 activator: IL-2 activation. IL-2 activation reporter assay, cell-based qHTS; stimulated with anti-CD3/CD4/CD28 beads; in transgenic mouse T cells. 360,000 compounds, 0.065% hits. activation, % (series mostly up to about 46 µM). AID 652025; in the data active = activation above about 50%; inconclusive = mostly about 30% to 49%; also: 0% is about no effect
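Screening format: compound pinned onto unstimulated transgenic mouse T cells, 60 min incubation, then anti-CD3/anti-CD4/anti-CD28 bead stimulation for 18 hours at 37 degrees C, followed by EGFP and DsRed detection.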
Nrf2 ARE act: Nrf2 pathway activation | Potency, µM (top dose mostly 46.1 µM), without a hit: top-dose activation, hits mostly activators | 410,000 compounds, 0.31% hits | AREc32 ARE-luciferase reporter (MCF7-derived line), luminescence, 24 h; also: potency is read from the fitted curve at half-maximal effect; % of control where 0% means no effect; nearly all actives have a fitted effect of over 65% in size
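Luciferase luminescence (Steady-Glo, 30 min at room temperature) served as the read-out of ARE activation in AREc32 cells treated with compounds for 24 hr at 37 deg C.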
* marks the source's active call; other numbers are inactive results; ? = inconclusive; nt = no result given; [ ] = remark or other dose. Unless noted, calls follow the shape of the dose curve; as a rule, active = well fitted curve in the direction sought with a large enough effect; inconclusive = small, poorly fitted or top-dose-only effect, or another doubt; inactive = no such curve, though single readings can be large; an effect the other way counts as inactive or inconclusive.

SMILES | Nrf2 block | A549 viability | IL2 activator | Nrf2 ARE act
COc1ccc(CNC(=O)CCc2c(C)nc3cc(-c4ccc(OC)cc4OC)nn3c2C)cc1 | -15.3% | -3.7% | nt | -0.2%
O=[S+]([O-])(c1c(F)cccc1F)N1CCN([S+](=O)([O-])c2cccc3nonc23)CC1 | 13.6% | -1.5% | nt | nt
Cc1ccc2c(c1)N(C(=O)N1CCC(C(=O)NCc3cccc(Br)c3)CC1)CCO2 | 19.9% | -0.2% | nt | 6.7%
Cc1cc(C)cc(NC(=O)c2c(C)oc3nc(C)nc(N4CCCC4)c23)c1 | 18.8% | -0.9% | nt | -1.1%
O=c1oc2ccccc2nc1/C=C(O)/C=C\c1ccccc1 | 3.2% | -8.8% | -2.6 | 15.8µM*
CCN(CC)CC(C)(C)C(=O)/C=C/c1ccc(/C=C/C(=O)C(C)(C)CN(CC)CC)cc1 | 20.6µM* | 16.4µM* | -0.7 | -3.7%
COc1ccc(-c2cccc(C(=O)Nc3ccccc3C)c2)cc1 | -15.9% | 2.9% | -0.1 | -0.5%
CCN(CC)CC(=O)Nc1c(C)cccc1C | nt | -0.6% | -0.2 | -0.8%
CCc1ccc(-c2nc(CSCC(=O)N3CCN(c4ncccn4)CC3)c(C)o2)cc1 | 20.6µM* | -17.7% | -4.2 | 0.4%
CC[C@@]1(O)C(=O)OCc2c1cc1n(c2=O)Cc2cc3c(CN(C)C)c(O)ccc3nc2-1 | 2.31µM* | ? | 0.8 | -1.8%
CCc1ccccc1NC(=O)CC(C)n1nc(C)cc1C (configuration not stated) | 11.5% | -9.9% | nt | -0.1%
COC(=O)c1c(C(=O)OC)c(-c2ccc(Cl)c(Cl)c2)n2c1CCC2 | 18.4µM* | -2.9%[1.84 µM] | -2.9 | 0.5%
O=C(Nc1ccc2ccccc2n1)c1ccccc1 | ? | -3.0% | -2.2 | 11.2µM*
Cc1c(Cl)cccc1-n1ncc(C(=O)Nc2ccc(F)cc2F)c1C1CCN(C(=O)OC(C)(C)C)CC1 | 25.9µM* | -10.8% | nt | 0.9%
O=C(Nc1nnc(-c2ccco2)o1)c1ccc(S(=O)(=O)N2CCCCC2)cc1 | nt | nt | -0.5 | -0.6%
O=C(Nc1nc(-c2cccc([N+](=O)[O-])c2)cs1)C(c1ccccc1)c1ccccc1 | 14.6µM* | ? | 1.1 | 1.4%
COc1cc(Cl)c(C)cc1NC(=O)C(OC(=O)CNC(=O)c1ccccc1)c1ccccc1 (configuration not stated) | 15.2% | 0.6% | nt | nt
COCCn1c(SCc2ccc(C(=O)OC)o2)nc2ccccc2c1=O | 2.2% | -1.1% | -2.2 | -0.8%
Cc1ccccc1C(=O)NC1(C(F)(F)F)N=C(c2ccccc2)N(C2CCCCC2)C1=O (configuration not stated) | 12.0% | 1.2% | nt | -1.3%
Cc1ccc(-c2cn3c(=O)cc(C)[nH]c3n2)cc1 | 5.8µM* | -15.3% | -1.6 | 0.2%
CC(C)COc1ccc(C(=O)Nc2cccc(-c3nc4ccccc4[nH]3)c2)cc1 | 23.1µM* | -18.1% | nt | -1.3%
Cc1cc(CNC(=O)COc2ccccc2F)c2ccccc2n1 | ? | -19.0% | -3.0 | 2.5%
Cn1nnnc1Sc1ncnc2scc(-c3ccc([N+](=O)[O-])cc3)c12 | 18.4µM* | ? | -4.0 | ?
O=C(CNC(=O)c1ccc(-c2ccccc2)cc1)OC(C(=O)Nc1cc(C(F)(F)F)ccc1Cl)c1ccccc1 (configuration not stated) | -5.8% | 3.7% | nt | nt
COc1cccc(C(=O)Nc2sc3c(c2C(=O)O)CCCC3)c1 | 5.8µM* | ? | -0.7 | 0.3%
SMILES | Nrf2 block | A549 viability | IL2 activator | Nrf2 ARE act
Cc1cc2n(n1)CCCN2C(=O)Nc1ccc(C)c(Cl)c1 | 8.3% | 2.3% | nt | 1.2%
O=C1N(Cc2cccc(Cl)c2)C[C@@H]2C[C@@H](c3cccn3-c3cccnc3)N3CCC[C@@]123 | 20.6µM* | -13.4% | 4.2 | 0.5%
CCSc1nnc(NC(=O)C(C)(C(F)(F)F)C(F)(F)F)s1 | 16.4µM* | ? | -2.6 | -0.2%
Cc1cnc2c3c(cc(Cl)c2c1)-c1ccccc1S(=O)(=O)N3 | 6.51µM* | 16.4µM* | nt | nt
O=C(Nc1ccccn1)c1ccc2ccccc2n1 | ? | 1.0% | -2.7 | 3.16µM*
O=C(Nn1c(C2CCCCC2)nc2ccccc2c1=O)c1ccc([N+](=O)[O-])cc1 | 23.1µM* | ? | 6.8 | 3.7%
COC(=O)c1c(NC(=O)/C=C/C(=O)O)sc(Cc2ccccc2)c1C | -20.9% | -12.0% | 0.7 | 22.4µM*
COc1ccc(C2Nc3ccccc3C(=O)N2Cc2ccccc2)cc1COc1cccc(C)c1 (configuration not stated) | -21.3% | -3.4% | nt | nt
CSCC[C@H](NC(=O)OC(C)(C)C)c1nnc(SCc2ccccc2)o1 | nt | -1.4% | -3.7 | 0.2%
Cc1cc(C(=O)Nc2nnc(C(F)(F)F)s2)cs1 | 5.1% | -6.0% | -4.4 | 8.91µM*
COc1ccccc1N1CCN(Cc2ccc(-c3ccccc3[N+](=O)[O-])o2)CC1 | 23.1µM* | -1.5% | 1.1 | 9.2%
COCC(=O)OCC(=O)N1N=C(c2ccc(Cl)cc2)CC1c1ccco1 (configuration not stated) | -0.8% | -0.5% | -2.5 | 2.5%
CCN(Cc1ccccc1)C(=O)c1cccc(S(=O)(=O)N2CCN(c3ccccc3)CC2)c1 | ? | -3.2% | -5.3 | 0.0%
CN(C(=O)C(C)(C)C)c1ccc(OCC(=O)N2CCc3ccccc3C2)cc1 | 10.3µM* | -1.1% | -0.7 | 1.9%
COC(=O)c1ccc(CN(Cc2ccc(OC)c(OC)c2)S(=O)(=O)c2ccc(F)c(C(=O)Nc3cc(C)ccc3C)c2)cc1 | nt | 3.6% | nt | 1.3%
CCCOc1ccc(C2C(=O)N(C3CCC(C)CC3)CC(=O)N2Cc2cccc(OC)c2)cc1OC (configuration not stated) | nt | 4.9% | nt | 2.0%
CC(=O)c1nnn(-c2nc(C#N)nc(N3CCOCC3)n2)c1C | 8.4% | 1.4% | nt | nt
O=C(Nc1ccc(OC(F)F)cc1)Nc1cccc(C(F)(F)F)c1 | 20.6µM* | ? | -0.2 | 0.1%
O=C(Nc1ccccn1)c1ccc(S(=O)(=O)N2CCCC2)cc1 | 3.4% | -4.2% | -3.9 | 3.6%
Nc1nc2[nH]c(=S)[nH]c2c(=O)[nH]1 | 2.2% | -6.9% | nt | nt
O=C(COC(=O)CNC(=O)C1CCCCC1)NC1CCCC1 | -2.1% | -0.1% | nt | nt
Cc1cccc(C)c1NC(=O)CSc1ncnc2[nH]ncc12 | -10.7% | -0.2% | -4.5 | -0.4%

Bioassay records (PubChem)
